According to the supplement of paper PMC9254222:
The full ranking holds about 1,100 compounds; the median of “Renilla luciferase signal (cell health) relative to plate median” is about 0.97, and the highest 2% start at about 1.6. The list comes from a sample in which the highest values are over-represented; it also holds similar structures and randomly drawn compounds.

System: HEK293T (UBE3A T485A transfected, BAR Wnt reporter)
Test: Renilla luciferase signal (cell health) relative to plate median (fold (linear ratio)); higher = higher Renilla signal
Details: 24 h
Summary of the method: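 Chemicals were robotically dosed at 0.01–100 uM for 24 h onto HEK293T cells, starting four hours after transfection with a BAR firefly luciferase Wnt reporter, TK-Renilla and an expression plasmid. The cells had been plated at 4500 cells/well in DMEM with 10% FBS at 37°C and 5% CO2. Following a Dual-Glo luciferase readout, the firefly/Renilla ratio served as the Wnt activity measure and raw Renilla as the cell health measure, both median-centred on each plate. Each value is the mean of four biological replicates.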

| Compound | Renilla luciferase signal (concentration: 0.1 uM) | Renilla luciferase signal (concentration: 1 uM) | Renilla luciferase signal (concentration: 10 uM) | Renilla luciferase signal (concentration: 100 uM) | Renilla luciferase signal (concentration: 0.01 uM) |
| --- | --- | --- | --- | --- | --- |
| CC(C)[C@H](C(=O)O[C@H](C#N)c1cccc(Oc2ccccc2)c1)c1ccc(Cl)cc1 [Esfenvalerate] | 0.969 | 0.846 | 0.908 | 0.397 | 0.932 |
| CCCCC(CC)COC(=O)CCCCC(=O)OCC(CC)CCCC (configuration not stated) [Di(2-ethylhexyl) adipate] | 1.15 | 1.09 | 1.28 | 1.76 | – |
| O=C(Nc1ccccc1-c1ccc(Cl)cc1)c1cccnc1Cl [Boscalid] | 0.848 | 0.903 | 0.818 | 1.24 | 0.775 |
| CC1COC(Cn2cncn2)(c2ccc(Oc3ccc(Cl)cc3)cc2Cl)O1 (configuration not stated) [Difenoconazole] | 1.07 | 0.923 | 0.485 | 0.152 | 1.03 |
| O=C(O)C(F)(F)C(F)(F)C(F)(F)C(F)(F)C(F)(F)C(F)(F)C(F)(F)C(F)(F)C(F)(F)C(F)(F)F [Perfluoroundecanoic acid] | 0.861 | 0.837 | 0.868 | 0.248 | – |
| CCCCSP(=O)(SCCCC)SCCCC [Tribufos] | 0.609 | 0.976 | 0.82 | 0.728 | 1.14 |
| CSC1=N[C@@](C)(c2ccccc2)C(=O)N1Nc1ccccc1 [Fenamidone] | 0.774 | 0.785 | 0.525 | 0.165 | 0.641 |
| CCC(C)(NC(=O)c1cc(Cl)c(C)c(Cl)c1)C(=O)CCl (configuration not stated) [Zoxamide] | 1.05 | 0.961 | 0.117 | 0.0244 | 1.25 |
| CC(C)(C)c1cc(C(C)(C)C)c(O)c(C(C)(C)C)c1 [2,4,6-Tris(tert-butyl)phenol] | 0.951 | 1.04 | 1.18 | 1.73 | – |
| CC12CC1(C)C(=O)N(c1cc(Cl)cc(Cl)c1)C2=O (configuration not stated) [Procymidone] | 0.813 | 1.07 | 1.07 | 1.27 | – |
| CNc1cnn(-c2cccc(C(F)(F)F)c2)c(=O)c1Cl [Norflurazon] | 0.78 | 0.77 | 0.879 | 1.28 | 1.06 |
| Cc1ccc(N)cc1 [4-Methylaniline] | 0.71 | 0.873 | 0.684 | 0.856 | – |
| Clc1ccc(C(Cl)(Cl)Cl)cc1 [4-Chlorobenzotrichloride] | 0.548 | 0.799 | 0.652 | 0.663 | – |
| CCNC(=O)NC(=O)/C(C#N)=N/OC [Cymoxanil] | 1.16 | 1.08 | 1.15 | 2.39 | 1.26 |
| CCOC1Oc2ccc(OS(C)(=O)=O)cc2C1(C)C (configuration not stated) [Ethofumesate] | 1.07 | 0.964 | 0.843 | 1.01 | 0.946 |
| CNC(=O)ON=C(C)SC [Methomyl] | 0.951 | 1.1 | 1.04 | 1.25 | 0.945 |
| COP(N)(=O)SC (configuration not stated) [Methamidophos] | 0.989 | 1.14 | 1.04 | 2.27 | 1.08 |
| CNC(=O)CSP(=S)(OC)OC [Dimethoate] | 0.985 | 0.987 | 1.12 | 1.67 | 1.22 |
| Cc1ccccc1N [2-Methylaniline] | 1.15 | 1.29 | 1.25 | 1.25 | – |

| Compound | Renilla luciferase signal (concentration: 0.1 uM) | Renilla luciferase signal (concentration: 1 uM) | Renilla luciferase signal (concentration: 10 uM) | Renilla luciferase signal (concentration: 100 uM) | Renilla luciferase signal (concentration: 0.01 uM) |
| --- | --- | --- | --- | --- | --- |
| OCCCBr [3-Bromo-1-propanol] | 0.865 | 0.896 | 0.988 | 0.976 | – |
| C=CC1(C)OC(=O)N(c2cc(Cl)cc(Cl)c2)C1=O (configuration not stated) [Vinclozolin] | 0.904 | 1.09 | 1.28 | 2.37 | 1.03 |
| O=[N+]([O-])c1ccccc1 [Nitrobenzene] | 0.931 | 0.977 | 0.817 | 0.932 | – |
| O=[N+]([O-])c1ccc(O)c([N+](=O)[O-])c1 [2,4-Dinitrophenol] | 1.15 | 1.11 | 0.966 | 0.305 | – |
| C[C@]12CCC(=O)C[C@@H]1CC[C@@H]1[C@@H]2CC[C@]2(C)[C@@H](O)CC[C@@H]12 [5alpha-Dihydrotestosterone] | 0.867 | 0.848 | 1 | 2.06 | – |
| [OH][Sn]([c]1ccccc1)([c]1ccccc1)[c]1ccccc1 [Triphenyltin hydroxide] | 0.622 | 0.135 | 0.0103 | 0.0121 | 0.857 |
| CCNc1nc(NC(C)C)nc(SC)n1 [Ametryn] | 0.318 | 0.3 | 0.543 | 1.78 | 0.34 |
| COP(=O)(NC(C)=O)SC (configuration not stated) [Acephate] | 0.825 | 0.95 | 1 | 1.52 | 0.777 |
| CCCCOC(=O)[C@@H](C)Oc1ccc(Oc2ccc(C#N)cc2F)cc1 [Cyhalofop-butyl] | 1.04 | 0.889 | 1.03 | 0.226 | 1.03 |
| CC(c1ccc(O)cc1)(c1ccc(O)cc1)c1ccc(O)cc1 [4,4',4"-Ethane-1,1,1-triyltriphenol] | 0.468 | 0.58 | 0.509 | 0.0116 | – |
| ClC(Cl)=C(c1ccc(Cl)cc1)c1ccc(Cl)cc1 | 0.978 | 1.09 | 1.13 | 1.33 | – |
| O=C(O)CNCP(=O)(O)O [Glyphosate] | 0.874 | 0.905 | 1.07 | 2.5 | 0.796 |
| O=P(Oc1ccccc1)(Oc1ccccc1)Oc1ccccc1 [Triphenyl phosphate] | 0.815 | 0.778 | 0.825 | 1.02 | – |
| CNC(=O)/C=C(\C)OP(=O)(OC)OC [Monocrotophos] | 0.815 | 0.785 | 0.826 | 1.45 | 0.824 |
| CC(Cc1ccc(OCC(=O)O)cc1)NCC(O)c1csc(C(F)(F)F)n1 (configuration not stated) | 0.796 | 0.849 | 0.912 | 1.28 | – |
| COP(=S)(OC)Oc1nc(Cl)c(Cl)cc1Cl [Chlorpyrifos-methyl] | 1.18 | 1.01 | 1.04 | 0.838 | 1.5 |
| CCCCOC(=O)c1ccccc1C(=O)OCc1ccccc1 [Benzyl butyl phthalate] | 1.05 | 1.23 | 1.28 | 1.04 | – |
| CCC[CH2][Sn]([Cl])([CH2]CCC)[CH2]CCC [Tributyltin chloride] | 0.598 | 0.574 | 0.235 | 0.0217 | – |
| CCC(C)c1ccc(O)cc1 (configuration not stated) [4-(Butan-2-yl)phenol] | 1.03 | 1.04 | 0.967 | 1.21 | – |
